# Measurements taken from PubChem BioAssay AID2216 (Broad Institute, 2009).
# Hit rate of the full screen: of about 300,000 compounds, about 3,300 (1.1%) were called active. Another 6% or so got no clear call; they are omitted. The entries come from a sample that favours actives as a whole. A number with no mark means an inactive call.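 How the source made its calls: active means more than half of the replicate wells show a fall in the fluorescence ratio signal beyond about 16% (limit read from the data, passing the limit was not always enough); inconclusive means exactly half of the replicate wells pass the set limit; inactive means fewer than half of replicates pass the limit.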
# Tested on: Ran GTPase (GTP-bound) - importin-beta complex
# Test: disruptors of Ran-importin-beta complex formation – biochemical, FRET, CFP-Ran, YFP-importin-beta, homogeneous, primary screen (AID 2216);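 further: 0% = DMSO wells and 100% = Ran loaded with GDP instead of GTP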
# Conditions: cell-free CFP-Ran/YFP-importin-beta FRET ratio; stronger effect = higher value; concentration not given here
row,Compound,inhibition
1,CC(=O)c1c(-c2ccccc2)c2ccccc2[nH]c1=O,-2.98%
2,N#CC1=C(N)Oc2c(sc3ccccc23)C1c1ccco1 (stereo not given),54.7% (active)
3,O=C(Nc1ncccc1O)c1ccc(C(=O)c2ccccc2)cc1,-5%
4,Cc1ccnc(NC(=O)CNC(=O)c2ccccc2)c1,5.13%
5,O=C(Cc1ccc(-n2c(=O)[nH]c3ccccc3c2=O)cc1)N1CCN(c2cccc(Cl)c2)CC1,2.52%
6,COCC1CCN(C(=O)c2ccc3oc(Cc4ccccc4)nc3c2)C1 (stereo not given),1.03%
7,CCN(CC)CCN1C(=O)C(=O)/C(=C(/O)c2ccc(OC)c(OC)c2)C1c1ccccn1 (stereo not given),33.8% (active)
8,COC(=O)Cc1[nH]n(-c2nc3ccccc3s2)c(=O)c1C(C)=Nc1ccc(OC)cc1,-3.75%
9,COc1cccc(/C=C2\C=C(c3ccc(C)cc3)OC2=O)c1OC(C)=O,20.6% (active)
10,COC(=O)C1=CN(Cc2ccc(OC)c(OC)c2)C=C(C(=O)OC)C1c1cccs1,-0.0693%
11,COc1ccc(C2CC(c3cccs3)=NN2c2ccc(F)cc2)cc1OC (stereo not given),53.2% (active)
12,Cc1ccc(S(=O)(=O)n2cccc2CO)cc1,-0.413%
13,O=C(N/N=C/c1ccccn1)c1ccc(S(=O)(=O)N2CCCCCC2)cc1,3.77%
14,CC1(C)CC(=O)C=C(Nc2ccccc2)C1,11.7%
15,CCCCN(C1CCS(=O)(=O)C1)S(=O)(=O)c1ccc(C(C)C)cc1 (stereo not given),0.359%
16,CCCc1cc(=O)oc2c(C)c(O)c(CN3CCCCC3)cc12,58.6% (active)
17,COc1cc(C(=O)N(C)Cc2cccc(OC)c2OC)ccc1OCC(=O)Nc1cccc(C(F)(F)F)c1,-1%
18,O=C(CNS(=O)(=O)c1ccccc1)N1CCN(C(=O)c2ccco2)CC1,1.51%
19,CCCCn1c(N)c(N(CC)C(=O)c2ccc(N(C)S(=O)(=O)c3ccc(C)cc3)cc2)c(=O)[nH]c1=O,-4.28%
20,COc1ccc2oc(=O)c(C(=O)N3CCCC3)cc2c1,0.715%
21,COc1ccc(NS(=O)(=O)c2ccc(C)c(C(=O)N(C)Cc3ccc(OC)cc3OC)c2)cc1,-0.0635%
22,CCCNC(=O)c1onc(CSc2ccc(F)cc2)c1C(=O)NC(C)C,-1.02%
23,CCOC(=O)c1cc(NC(=O)c2cccnc2)ccn1,-2.83%
24,COc1cc2c(cc1OC)CN(CC(=O)Nc1ccc(F)cc1)CC2,16.9% (active)

row,Compound,inhibition
1,CCOc1ccc(CCNC(=O)COC(=O)c2c(OC)cccc2OC)cc1OCC,1.08%
2,CCOc1ccc(NC(=O)[C@H](C)NC(=O)C2CC(=O)N(c3ccc(OC)cc3)C2)cc1 (stereo not given in full),2.72%
3,O=C(/C(=C/c1cccc(Cl)c1)c1nc2ccccc2[nH]1)c1ccccc1,2.15%
4,Cc1cccc(NC(=O)c2ccc(S(=O)(=O)N(C)CC3CCCO3)cc2)c1C (stereo not given),-0.172%
5,COc1ccccc1-n1ccnc(SCC(=O)NC2CCCCC2)c1=O,-1.18%
6,O=C(COC(=O)c1cnccn1)Nc1ccc(Cl)cc1C(F)(F)F,1.07%
7,CCOC(=O)c1cc2occc2n1CC(=O)N1CCN(C(=O)c2ccco2)CC1,-1.58%
8,COc1ccc(C2=NN(C(=O)CSc3nc(=O)n4ccc(C)cc4n3)C(c3ccc(C)cc3)C2)cc1 (stereo not given),3.51%
9,CCN1CCN(C(c2cccnc2)c2cc(Cl)c3cccnc3c2O)CC1 (stereo not given),2.34%
10,COCCCn1c(SCC(=O)Nc2oc(C)c3c(C)n[nH]c(=O)c23)nc2sc3c(c2c1=O)CCC3,-0.217%
11,CCCCN1C(N)=NC[C@@H]1Cc1ccccc1,-2.74%
12,CCn1nc(NC(=O)c2ccco2)c2cc3ccc(C)cc3nc21,23.1% (active)
13,Cc1ccc(S(=O)(=O)CCC(=O)OCC(=O)N(C)C2CCS(=O)(=O)C2)cc1 (stereo not given),-1.57%
14,COc1ccc(CNC(=O)C2(CC3CC(c4ccccc4)=NO3)CCN(C(=O)c3cccc(O)c3)CC2)cc1 (stereo not given),5.15%
15,CC(=O)Nc1ccc(C(=O)/C=C/c2ccc[nH]2)cc1,16.6% (active)
16,COc1ccc(S(=O)(=O)NCCCc2ccccc2)cc1,-4.52%
17,CCN1C(=O)[C@@H]2[C@@H](c3ccc(-c4cccc(Cl)c4)cc3)N3CCC[C@@]3(C(=O)OC)[C@@H]2C1=O,0.656%
18,CN(C)CCCNC(=O)c1ccc2[nH]c3ccccc3c2c1,-2.02%
19,Cc1cc(NCc2ccco2)n2c(nc3ccccc32)c1C#N,102% (active)
20,CCOc1ccc(S(=O)(=O)NCCSc2ccccc2)cc1,-0.375%
21,Cc1ccc(NC(=O)COc2coc(CN3CCc4ccccc4C3)cc2=O)cc1Cl,1.39%
22,O=C(NCCSc1ncc(-c2ccccc2)[nH]1)c1ccco1,3.47%
23,CC(Oc1ccc(F)cc1)C(=O)Nc1ccccc1C(=O)NC1CC1 (stereo not given),-6.02%
24,CCOC(=O)c1c(-c2ccccc2)oc2ccc(OCC(N)=O)cc12,0.113%

row,Compound,inhibition
1,OCc1ccc(-c2ccccc2)c(-c2ccccc2)c1,3.41%
2,Cc1cc(C)c(C)c(S(=O)(=O)N2CCN(C(=O)c3ccc4c(=O)n5c(nc4c3)CCC5)CC2)c1C,0.31%
3,Cc1sc2ncnc(N3CCC(C(=O)NNC(=O)c4ccc(F)cc4)CC3)c2c1C,0.666%
4,N#Cc1c(C(F)(F)F)cc(-c2ccc(Cl)cc2)nc1SCC(=O)O,-1.29%
5,COc1ccc(OC)c2sc(NC(=O)C3COc4ccccc4O3)nc12 (stereo not given),18.3% (active)
6,Cc1c(C(=O)Nc2cccc(Cl)c2)cn2c(nc3ccccc32)c1C#N,10.5%
7,Cc1occc1C(=O)N/N=C/c1ccc(-c2cccc([N+](=O)[O-])c2)o1,-1.61%
8,CC(C)C1C2=C(CC(C)(C)CC2=O)ON1c1ccccc1 (stereo not given),26.1% (active)
9,COC(=O)COc1ccc2c(c1C)O/C(=C\c1ccco1)C2=O,47.4% (active)
10,COC(=O)c1c(-c2ccsc2)oc2ccc(-c3cc(OC)c(OC)c(OC)c3)cc12,-4.62%
11,COC(=O)NNC1=CC(=O)CC(C)(C)C1,2.34%
12,Cc1ccc2c(C)c(C(=O)N3CCN(c4ccncc4)CC3)oc2c1C,1.96%
13,CSc1sc(C)cc1C1C(C#N)=C(N)N(c2cccnc2)C2=C1C(=O)CCC2 (stereo not given),18.2% (active)
14,CN(C(=O)c1cc2c(=O)n3ccccc3nc2s1)C1CCCCC1,2.4%
15,CC1CN(c2cc(=O)n(-c3cccc(Br)c3)c(=O)[nH]2)CC(C)O1 (stereo not given),39.6% (active)
16,COc1ccc(C(=O)CC(=O)c2ccc(C)cc2)c(O)c1,2.86%
17,O=C(COc1cccc2c1CCNC2=O)NC1CCCCC1,-2.21%
18,CSc1nsc(NC(=O)Nc2ccccc2)n1,1.6%
19,CCCCn1c(N)c(N(CCC(C)C)C(=O)CC2OC(=O)c3ccccc32)c(=O)[nH]c1=O (stereo not given),0.056%
20,COC(=O)c1cc2c(ccn2C)n1C,21.8% (active)
21,CCCNC(=O)CCn1cc(-c2ccc(OC)cc2)nc1CCN,-0.23%
22,Nc1cccc2c1C(=O)N(Cc1nnc(-c3ccccc3Br)o1)C2=O,35.1% (active)
23,CCN(CC)CCn1c(N)c(S(=O)(=O)c2ccccc2)c2nc3ccccc3nc21,0.032%
24,O=S(=O)(NCCNS(=O)(=O)c1ccccc1)c1ccccc1,1.2%

row,Compound,inhibition
1,O=C(CCCCO)c1ccc(O)c(Cl)c1,-9.87%
2,Fc1ccccc1COc1cccc2cccnc12,1.44%
3,CNC(C)C#Cc1ccc2sc3cc(OC)c(OC)cc3c(=O)c2c1 (stereo not given),38.7% (active)
4,O=C(NCc1ccc2c(c1)OCO2)c1c(O)nc2sccn2c1=O,-0.147%
5,C=C(C)CNC(=O)c1ccc(OC2CCN(C(=O)COC)CC2)cc1,-0.667%
6,O=C(NCCCN1CCCC1=O)c1ccc(S(=O)(=O)Nc2ccccc2)cc1,-2.45%
7,CCCc1cc(=O)oc2c(C)c(OC(C)C(=O)NCC(O)c3ccccc3)ccc12 (stereo not given),1.81%
8,CCOC(=O)c1cc(C#N)c(N2CCCCC2)nc1-c1ccccc1,-3.84%
9,CCCCn1c(N)c(N(CC(C)C)C(=O)CN(C)S(=O)(=O)c2ccc(F)cc2)c(=O)[nH]c1=O,6.85%
10,COc1cccc(/C=C/C(=O)OCC(=O)N2CCCc3ccccc32)c1,3.35%
11,COc1ccc2c(c1)C(=O)Nc1cc(Cl)ccc1N2,1.28%
12,COC(=O)c1ccc(SCc2ccccc2)nc1,1.08%
13,COCCNc1nc2nonc2nc1N(C)Cc1ccc(C)cc1,-1.03%
14,Cc1ccccc1NC(=O)Cn1c(=O)n(CC2CCCO2)c(=O)c2ccccc21 (stereo not given),0.402%
15,N#C/C(=C/c1ccc(N2CCCCC2)o1)C(=O)NCCc1c[nH]c2ccccc12,36.8% (active)
16,COc1ccccc1C(=O)NCCC(=O)NCC(c1ccco1)N1CCCCC1 (stereo not given),2.56%
17,CCc1cccc(NC(=O)COC(=O)C2CCN(c3ccc(C(F)(F)F)cn3)CC2)c1,-2.11%
18,O=C(Nc1cccc(NC(=O)c2ccccc2[N+](=O)[O-])c1)c1ccccc1Cl,1.99%
19,O=C(Cc1ccc(S(=O)(=O)N2CCOCC2)s1)NCCOc1ccccc1F,0.747%
20,CC1(C)CC(=O)NC=C(c2ccccc2)C1,25.4% (active)
21,COc1ccc(NC(=O)CCC(=O)N2CCN(S(=O)(=O)c3ccc(C)cc3)CC2)c(OC)c1,2.41%
22,CC(=O)c1c(C)[nH]c(C(=O)COC(=O)CCOc2ccc(C)cc2)c1C,6.12%
23,Oc1ccc(CN2CCN(c3ncccn3)CC2)cc1,-6.09%
